{"source": "paper PMC4552634", "about": "“A New Set of Chemical Starting Points with Plasmodium falciparum Transmission-Blocking Potential for Antimalarial Drug Discovery” (PLoS ONE, 2015)", "note": "Among all 13,000 compounds or so, about 3,200 (25%) showed an effect of 50% or more. This is one part of the list."}
{"tested_on": "P. falciparum stage V gametocytes", "design": "BacTiter-Glo ATP luminescence viability of purified stage V gametocytes in 384-well plates, per cent inhibition versus DMSO", "conditions": "48 h, 5 µM; inhibitor", "units": {"% Inhibition": "%"}}
{"compound": "CCNC(=O)Nc1ccc(-c2ccc(-c3nc4cccc(C)c4[nH]3)s2)cc1", "note": "[TCMDC-133170]", "% Inhibition": 11.61}
{"compound": "Oc1ccc(CCNCc2ccc(OCc3ccccc3)c(OCc3ccccc3)c2)cc1", "note": "[TCMDC-131868]", "% Inhibition": 6.388}
{"compound": "Cc1cc(N[C@@H](Cc2ccccc2)C(=O)NCCc2ccccc2)nc(NCCc2ccccc2)n1", "note": "[TCMDC-134776]", "% Inhibition": 144.5}
{"compound": "COc1ccc(OC)c(CNCC(O)c2cc(C(F)(F)F)cc(C(F)(F)F)c2)c1", "note": "(stereo not drawn) [TCMDC-140306]", "% Inhibition": 38.32}
{"compound": "O=C(/C=C/c1ccc(Cl)c(Cl)c1)NC1CCC(CN2CCC(Cc3c[nH]c4ccccc34)CC2)CC1", "note": "(stereo not drawn) [TCMDC-140141]", "% Inhibition": 5.841}
{"compound": "COc1ccc2nccc([C@@H](O)CN3CCC(NCCOc4ccc(F)cc4Cl)CC3)c2c1", "note": "[TCMDC-140660]", "% Inhibition": 20.67}
{"compound": "CCCN(c1ccc(C(F)(F)F)cc1[N+](=O)[O-])S(=O)(=O)C(c1ccccc1)c1ccc(C(F)(F)F)cc1[N+](=O)[O-]", "note": "(stereo not drawn) [TCMDC-132114]", "% Inhibition": 11.09}
{"compound": "OC(CNCc1ccccc1Oc1ccccc1)c1cc(Br)cs1", "note": "(stereo not drawn) [TCMDC-141369]", "% Inhibition": 34.47}
{"compound": "CCCCCCN(CCCCCC)CCCCNc1c2ccc(Cl)cc2nc2ccc(OC)cc12", "note": "[TCMDC-137520]", "% Inhibition": 100.6}
{"compound": "Cc1cc(Cl)c(S(=O)(=O)NC2CCCC2)cc1OCC(=O)NC1CCCCC1", "note": "[TCMDC-124353]", "% Inhibition": 26.39}
{"compound": "Cc1cc(C)cc(OCC(O)CN(Cc2cc(Cl)cc(Cl)c2)C(=O)Nc2ccccc2Cl)c1", "note": "(stereo not drawn) [TCMDC-141476]", "% Inhibition": 13.96}
{"compound": "CCC1(c2ccccc2)N=C(N)N(CCCc2ccccc2)C1=O", "note": "(stereo not drawn) [TCMDC-136547]", "% Inhibition": 23.07}
{"compound": "Cc1cc(CNCC(CCNc2cc(=O)c3ccccc3[nH]2)NCc2cc(Br)cc(Br)c2)oc1C", "note": "(stereo not drawn) [TCMDC-140347]", "% Inhibition": 61.99}
{"compound": "N#CCSc1nnc(-c2ccccc2)c2ccccc12", "note": "[TCMDC-123867]", "% Inhibition": 67.4}
{"compound": "CCN(CC)CCOc1ccc(C(O)(C#CC(O)(c2ccc(Br)cc2)c2ccc(OCCN(CC)CC)cc2)c2ccc(Br)cc2)cc1", "note": "(stereo not drawn) [TCMDC-137199]", "% Inhibition": 112.4}
{"compound": "CCN(CC)CCCCOc1ccc2c(c1)C(=O)c1cc(OCCCCN(CC)CC)ccc1-2", "note": "[TCMDC-124163]", "% Inhibition": 88.71}
{"compound": "CCOC(=O)c1c(CNc2ccncc2)n(C)c2cc(Br)c(OC(C)=O)cc12", "note": "[TCMDC-125700]", "% Inhibition": -53.66}
{"compound": "C[C@H](Nc1c(Nc2ccc3[nH]ccc3c2)c(=O)c1=O)C1CCCCC1", "note": "[TCMDC-138193]", "% Inhibition": -95.47}
{"compound": "O=C(c1ccc([N+](=O)[O-])o1)N1CCC(Cc2ccc(C(F)(F)F)cc2)CC1", "note": "[TCMDC-124805]", "% Inhibition": 110.5}
{"compound": "O=C(Nc1cccc(CN2CCCN(Cc3cccnc3)CC2)c1)c1ccc(Cl)c(Cl)c1", "note": "[TCMDC-141824]", "% Inhibition": 12.34}
{"compound": "O=C(O)CNCC(O)c1ccccc1", "note": "(stereo not drawn) [TCMDC-131775]", "% Inhibition": 4.722}
{"compound": "Cc1cc(NN=Cc2ccc(Cl)cc2)c2ccccc2n1", "note": "[TCMDC-123979]", "% Inhibition": 12.17}
{"compound": "COc1cc2c(cc1OC)CN(CCc1ccc(NC(=O)c3cc4cc(OC(F)(F)F)ccc4[nH]3)cc1)CC2", "note": "[TCMDC-138250]", "% Inhibition": 36.42}
{"compound": "Cc1cccc(CN2CCCN(Cc3ccc(C(=O)Nc4ccc(C(C)(C)C)cc4)cc3)CC2)c1", "note": "[TCMDC-136434]", "% Inhibition": -28}
{"compound": "CC[C@H](C)CNC(=O)c1ccnc(-c2ccc(CNC3Cc4ccccc4C3)cc2)c1", "note": "[TCMDC-134253]", "% Inhibition": 2.834}
{"compound": "COc1cc(F)c2ncc(Cl)c(CCN3CCC(NCc4ccc5c(c4)NC(=O)CS5)CC3)c2c1", "note": "[TCMDC-135620]", "% Inhibition": 12.4}
{"compound": "O=C1Nc2cccc3c2C1(CCCCN1CCC(c2c(-c4ccc(F)cc4)[nH]c4ccccc24)CC1)CCC3", "note": "(stereo not drawn) [TCMDC-140656]", "% Inhibition": 74.07}
{"compound": "OC1(c2ccc(Cl)c(C(F)(F)F)c2)CCN(CCOC2c3ccccc3CSc3ccc(Cl)cc32)CC1", "note": "(stereo not drawn) [TCMDC-124001]", "% Inhibition": 11.98}
{"compound": "O=C(Nc1ccc(N2CCN(Cc3c[nH]c4cc(F)ccc34)CC2)cc1)c1ccccc1-c1ccc(C(F)(F)F)cc1", "note": "[TCMDC-138521]", "% Inhibition": 1.427}
{"compound": "O=C(C=Cc1ccc(-c2ccccc2)cc1)N1CCC(CCN2CCC(c3c[nH]c4ccccc34)CC2)CC1", "note": "[TCMDC-139941]", "% Inhibition": 105.7}
{"compound": "COc1ccc2nccc([C@@H](O)CN3CCC(NC(=O)/C=C/c4ccc5ccccc5n4)CC3)c2c1", "note": "[TCMDC-141104]", "% Inhibition": 76.48}
{"compound": "COc1ccc(CN2CCC(CNCC(c3ccccc3)c3ccccc3)CC2)cc1", "note": "[TCMDC-141342]", "% Inhibition": 89.13}
{"compound": "Cc1cccc2nc(-c3ccc(-c4cccc(CN5CCN(c6ccc(C#N)cn6)CC5)c4)s3)[nH]c12.O=C(O)C(F)(F)F", "note": "[TCMDC-133111]", "% Inhibition": -25.75}
{"compound": "CC(=O)Nc1nnc(SCc2c(C)cc(C(C)(C)C)cc2C)s1", "note": "[TCMDC-125446]", "% Inhibition": 0.04812}
{"compound": "Cc1cc2c(cc1C(F)(F)F)N(C(=O)Nc1cc(OCCN(C(C)C)C(C)C)cc(C(F)(F)F)c1)CC2", "note": "[TCMDC-140341]", "% Inhibition": -56.2}
{"compound": "CC(C)C[C@H](NC(=O)[C@H](Cc1ccccc1)N(C[C@H](Cc1ccccc1)NC(=O)OC(C)(C)C)C(=O)C(F)(F)F)C(=O)NC1CCN(Cc2ccccc2)CC1", "note": "[TCMDC-132059]", "% Inhibition": -19.61}
{"compound": "Cc1cc(OCCCN2CCCCC2C)ccc1NC(=O)COc1ccc(Cl)cc1C(=O)c1cc(Cl)cc(C#N)c1", "note": "(stereo not drawn) [TCMDC-134727]", "% Inhibition": 73.35}
{"compound": "COc1ccc2nccc([C@@H](O)CN3CCC(CO)(NCc4cc5ccccc5o4)CC3)c2c1", "note": "[TCMDC-140494]", "% Inhibition": 12.97}
{"compound": "COc1cc(-c2nc(-c3ccccc3)c(-c3ccc([N+](=O)[O-])cc3)[nH]2)cc(OC)c1O", "note": "[TCMDC-125529]", "% Inhibition": -60.07}
{"compound": "N#CC1(c2ccccc2)CCN(c2nc(NCCCN3CCCC3=O)nc(N3CCCC4CCCCC43)n2)CC1", "note": "(stereo not drawn) [TCMDC-139927]", "% Inhibition": -17.2}
{"compound": "O=C(Cn1c(SCc2cccc(F)c2F)cc(=O)c2ccccc21)N(CCCn1ccnc1)Cc1ccc(-c2ccc(C(F)(F)F)cc2)cc1", "note": "[TCMDC-141467]", "% Inhibition": 68.26}
{"compound": "CCC(CC)n1c(COC)cc2c3c(N)nc(N)nc3ccc21", "note": "[TCMDC-137313]", "% Inhibition": -40.93}
